# Screens from PubChem BioAssay.
# Mtb hypoxia inh – PubChem AID 1159583 | M. tuberculosis hypoxia-regulated fluorescent reporter, fluorescence | fluorescence inhibition, % (concentration not given with the values) | 300,000 compounds, 0.1% hits; in the data active = fluorescence inhibition mostly above about 23%, no sharp cut-off; inactive = mostly below about 17%
# VHR inh abs – VHR1 phosphatase inhibitors, primary screen, biochemical, absorbance, uHTS; 290,000 compounds, 0.52% hits; inhibition, % at 13.3 µM; AID 1654, 2009; Dual specificity protein phosphatase 3 (Homo sapiens), P51452; recombinant VHR phosphatase, pNPP absorbance; in the data active = inhibition above about 50%
# Target sequence (P51452 whole entry, looked up): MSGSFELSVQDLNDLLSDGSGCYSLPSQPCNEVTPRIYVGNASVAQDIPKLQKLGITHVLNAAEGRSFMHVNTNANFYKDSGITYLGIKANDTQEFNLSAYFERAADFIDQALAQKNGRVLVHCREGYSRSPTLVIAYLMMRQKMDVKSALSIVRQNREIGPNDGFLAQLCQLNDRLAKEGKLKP
# SARS 3CLpro inh – SARS-CoV 3CLpro protease inhibitors, primary screen, biochemical, quenched FRET | 290,000 compounds, 0.14% hits | inhibition, % at 6 µM | Replicase polyprotein 1ab (Severe acute respiratory syndrome coronavirus), P0C6X7 | recombinant SARS-CoV 3CLpro, quenched FRET peptide cleavage | AID 1706, 2009; in the data active = inhibition above about 12%
# CCHFV vOTU inh – CCHFV vOTU protease inhibitors, primary screen, biochemical, Pep-AMC substrate, fluorescence; Crimean-Congo hemorrhagic fever virus L polyprotein viral ovarian tumor (vOTU) protease …; 370,000 compounds, 0.55% hits; AID 651958, 2012; inhibition, % at 11.5 µM; in the data active = inhibition above about 30%; note: 0% = vehicle wells with enzyme and 100% = no enzyme wells
# SSB-PriA inh – inhibitors of Klebsiella pneumoniae PriA binding to SSB C-terminal tail, primary screen, biochemical, AlphaScreen | AlphaScreen SSBct-PriA binding, biotinylated peptide | inhibition, % at 33 µM | 430,000 compounds, 0.6% hits; in the data active = inhibition mostly above about 37%, no sharp cut-off; inactive = mostly below about 20%;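 note: plate controls were negative control peptide for no effect and reference peptide for full effect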
# * = called active by the depositor; . = no result given; ! = not active in a repeat. Compounds with a hit are over-represented: about 1.3% of the library has one in this group of screens.
SMILES,Mtb hypoxia inh,VHR inh abs,SARS 3CLpro inh,CCHFV vOTU inh,SSB-PriA inh
Nc1nc(N)nc(-c2ccccn2)n1,-1,10,-7,-3,78*
O=C(N1CCN(c2ccccc2)CC1)C(F)(F)C(F)(F)F,3,-5,2,-12,-9
CCC(=O)CC(c1ccccc1)c1c(O)sc2ccccc2c1=O (stereo not given),.,.,.,.,-7
O=C(NCCc1c[nH]c2ccccc12)C1CN(C(=O)c2ccc3c(c2)OCO3)C1,.,.,.,.,-16
CC(=O)c1ccc(NC(=O)c2ccc([N+](=O)[O-])o2)cc1,73*,39,-6,1,-27
CSc1cccc(Nc2ccc(S(=O)(=O)N3CCOCC3)cc2[N+](=O)[O-])c1,-3,.,.,2,38*
O=C(CCN1CCCO1)N1CCCC(N2CCN(c3ccccc3F)CC2)C1 (stereo not given),1,35,-3,21,15
Nc1ccccc1Nc1cc(-c2cccc(Cl)c2)nn1-c1ccccc1,2,33,4,-6,58*
Cc1nc2sccn2c(=O)c1NC(=O)c1ccccn1,.,.,.,.,5
COc1cccc(Oc2cc(NN3CCCCC3)c([N+](=O)[O-])cc2[N+](=O)[O-])c1OC,2,17,3,2,48*
Cc1ccc(C(=O)NCCC(=O)NCc2ccco2)cc1,-2,54*,-4,4,-19
Clc1ccc(N2CCN(c3ncnc4c3oc3ccccc34)CC2)cc1,13,50*,.,0,-1
COc1cccc(OC)c1OC[C@@H](O)CN1CCN(c2ccccc2F)CC1,.,.,.,.,-17
COc1cccc(N2CC(O)Cn3c2nc2c3c(=O)[nH]c(=O)n2C)c1 (stereo not given),10,60*,-4,-8,-1
CC(=O)c1c(C)[nH]c(C(=O)NCc2ccccc2)c1C,12,6,2,4,2
COc1ccccc1N1CCN(C(=O)c2nn(C)c3c2CS(=O)(=O)c2ccccc2-3)CC1,4,50*,-1,9,3
COC(=O)c1ccc(C(=O)NCc2cccnc2-c2cccs2)cc1,.,.,.,.,-19
O=C(NCCCn1ccnc1)c1cccc(Br)c1,5,53*,-2,3,-16
CCCCCc1ccc(OCCC[n+]2ccccc2)c(CCCCC)c1,.,-2,3,8,-3
c1ccc(N2CCN(c3nc(-c4ccccn4)nc4ccccc34)CC2)cc1,6,29,1,14,0
CCCn1nc([N+](=O)[O-])c(C(C#N)c2nc3ccccc3o2)c(Cl)c1=O (stereo not given),22,-28,6,19,22
Cc1cccc(NC(=O)CSc2cccc3cccnc23)c1,2,12,-2,-22,49*
COc1ccc(S(=O)(=O)Nc2cccc3c2O[C@H](CN(C)C(=O)NC(C)C)[C@@H](C)CN([C@H](C)CO)C3=O)cc1,.,.,.,-7,99*
CC(=O)Nc1ccc2c(O)cc(S(=O)(=O)O)cc2c1,-3,.,.,12,12
COC(=O)c1sccc1NC(=O)COc1ccc(F)cc1Cl,6,57*,-7,-8,-9
SMILES,Mtb hypoxia inh,VHR inh abs,SARS 3CLpro inh,CCHFV vOTU inh,SSB-PriA inh
CS(=O)(=O)c1cccc(-c2nnc(NC(=O)c3cccs3)o2)c1,.,.,.,.,0
COc1cc(OC)c(NC(=O)c2cc(-c3cc[nH]c3)n[nH]2)cc1Cl,.,.,.,.,29*
O=C(c1ccc(=O)n(Cc2c(F)cccc2Cl)c1)N1CCc2ccccc21,.,.,.,.,-1
Cc1nc(C)n(CC(C)C(=O)Nc2cc(Cl)ccc2C)n1 (stereo not given),.,.,.,.,1
Oc1ccc(CN2CCN(Cc3ccccc3)CC2)c2cccnc12,1,.,2,5,103*
O=C(Nc1ccc(NC(=O)C2CCCCC2)nc1)c1ccccn1,13,57*,1,6,2
O=S(=O)(Cc1ccccc1)NCCN1CCN(c2ccc(F)cc2)CC1,.,.,.,.,4
O=S(=O)(O)c1cccc2c(N=Nc3ccc(O)c4ncccc34)cccc12,16,.,-1,.,62*
COc1ccccc1Nc1ccc2c(O)cc(S(=O)(=O)O)cc2c1,9,.,.,20,51*
O=[N+]([O-])c1ccc(N2CCCCC2)cc1O,.,.,.,.,74*
C=CCc1c(C)nc2c(-c3ccccc3)cnn2c1NCCc1ccc(OC)c(OC)c1,.,.,.,.,36*
O=C1c2ccccc2C2=Nc3ccccc3SC(c3ccc(Cl)cc3)C12 (stereo not given),2,5,-1,7,53*
O=C(c1ccc(F)cc1Cl)N1CCC(Cn2cccn2)CC1,.,.,.,.,37*
O=C(CSc1ccccn1)Nc1cccc([N+](=O)[O-])c1,-1,44,2,-3,-9
CCCCNC(=S)NCc1ccc2c(c1)cc(C)n2C,1,-11,3,11,83*
N#Cc1nc(-c2cccs2)oc1NCc1ccccc1Cl,.,-15,0,-106,45*
CCOC(=O)C1=C(C)NC(=O)NC1c1ccc(-c2ccc(F)cc2)o1 (stereo not given),8,52*,3,-2,7
CC(=NNC(=O)c1cccc2ccccc12)c1ccccn1,0,.,.,.,66*
CCNC(=O)c1ccc2nc(N)sc2c1,.,.,.,.,36
COC(=O)CSC1CCN(S(=O)(=O)/C=C/c2ccccc2)C1 (stereo not given),.,.,.,.,1
Cc1cc(C)c(C(=O)CSc2cccc3cccnc23)cc1C,.,.,.,.,59*
Cc1cc(OCC(O)CNCc2ccco2)ccc1Cl (stereo not given),.,.,.,.,-5
Cc1ncoc1C(=O)NC1CC(C)(C)Cc2c1cnn2-c1ccc(F)cc1 (stereo not given),6,53*,-4,-2,-20
Cc1noc(Cc2ccccc2NC(=O)c2cn(C)nn2)n1,.,.,.,.,7
COc1ccccc1C1C([N+](=O)[O-])=CC([N+](=O)[O-])=CN1C (stereo not given),.,5,1,5,7
SMILES,Mtb hypoxia inh,VHR inh abs,SARS 3CLpro inh,CCHFV vOTU inh,SSB-PriA inh
COc1ccc(N2CCN(Cc3csc(C)c3-c3ccc(C)cc3)CC2)cc1,12,10,-2,-2,91*
O=C(NCCn1ccnc1-c1ncccn1)C1(c2ccccc2)CCOCC1,.,.,.,.,40*
COc1ccc(-c2nc(C#N)c(N3CCCC3)o2)cc1,.,.,.,.,23
O=C(NCC[C@H](O)c1ccccc1)C1CCC1,.,.,.,.,-2
O=C(c1ccsc1)N1CC(c2nc(Cc3ccccc3)no2)C1,.,.,.,.,-7
Cc1ccc(CN2CCN(N=Cc3ccc(C)s3)CC2)c(C)c1,.,.,.,.,40
Cc1cc(C)n(CC2CCN(Cc3ccc(OCc4ccccc4)cc3)CC2)n1,.,.,.,.,9
O=C(Nc1ccc(S(=O)(=O)NC2=NCCCCC2)cc1)c1cccs1,30*,.,.,5,4
Cc1ccsc1[C@@H](O)CNC(=O)c1ccccc1Br,.,.,.,.,0
Nc1ccc2nc(-c3ccc(N)c(Cl)c3)[nH]c2c1,18,8,-1,-142,44*
Cc1ccc(-n2ccc(-c3nn(-c4ccccc4)ccc3=O)n2)cc1,0,19,4,0,5
CN1CCN(c2nc(-c3ccccn3)nc3ccccc23)CC1,4,-24,2,11,46*
O=S(=O)(NCC[C@H](O)c1ccc2c(c1)OCO2)c1ccc(N2CCCCS2(=O)=O)cc1,.,.,.,.,5
COc1ccc(S(=O)(=O)N2CCN(Cc3ccc(OC)c(OC)c3)CC2)cc1,4,51*,7,-8,-6
O=C(Cn1cnc2c(sc3ccccc32)c1=O)Nc1ccc(F)cc1F,.,.,.,.,-1
Cc1cccc(NC(=O)NC(C)C(c2cccs2)N2CCN(c3ccccc3)CC2)c1 (stereo not given),.,.,.,.,-2
CCS(=O)(=O)n1nc(-c2ccccc2)cc1N,-7,25,4,3,0
CCOC(=O)N1CCN(S(=O)(=O)c2ccc(C(=O)Nc3cccc4c3C(=O)N(C)C4=O)cc2)CC1,.,.,.,.,-13
COCC(=O)N1CCCc2ccc(NC(=O)c3cc4ccc(OC)cc4[nH]3)cc21,.,.,.,.,1
CS(=O)(=O)c1cccc(-c2nnc(NC(=O)c3cc([N+](=O)[O-])cc([N+](=O)[O-])c3)o2)c1,.,.,.,.,-3
O=C(CNS(=O)(=O)c1ccccc1Br)OCC(=O)N1CCc2ccccc21,9,21,0,7,-7
